Data as given in ChEMBL document CHEMBL1961873, “Compounds: GSK PKIS; Assays: Nanosyn kinase panel” (2012).

Experiments:
[1] = biological target: High affinity nerve growth factor receptor (Homo sapiens) (UniProt P04629); conditions: at 1 µM;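 also: each value is the mean percent inhibition of TRKA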
[2] = biological target: BDNF/NT-3 growth factors receptor (Homo sapiens) (UniProt Q16620); conditions: at 0.1 µM
[3] = biological target: BDNF/NT-3 growth factors receptor (Homo sapiens) (UniProt Q16620); conditions: at 1 µM
[4] = biological target: NT-3 growth factor receptor (Homo sapiens) (UniProt Q16288); conditions: at 0.1 µM
[5] = biological target: NT-3 growth factor receptor (Homo sapiens) (UniProt Q16288); conditions: at 1 µM
[6] = biological target: T1, Tyrosine-protein kinase TXK (Homo sapiens) (UniProt P42681); conditions: at 0.1 µM
T1 sequence (whole entry): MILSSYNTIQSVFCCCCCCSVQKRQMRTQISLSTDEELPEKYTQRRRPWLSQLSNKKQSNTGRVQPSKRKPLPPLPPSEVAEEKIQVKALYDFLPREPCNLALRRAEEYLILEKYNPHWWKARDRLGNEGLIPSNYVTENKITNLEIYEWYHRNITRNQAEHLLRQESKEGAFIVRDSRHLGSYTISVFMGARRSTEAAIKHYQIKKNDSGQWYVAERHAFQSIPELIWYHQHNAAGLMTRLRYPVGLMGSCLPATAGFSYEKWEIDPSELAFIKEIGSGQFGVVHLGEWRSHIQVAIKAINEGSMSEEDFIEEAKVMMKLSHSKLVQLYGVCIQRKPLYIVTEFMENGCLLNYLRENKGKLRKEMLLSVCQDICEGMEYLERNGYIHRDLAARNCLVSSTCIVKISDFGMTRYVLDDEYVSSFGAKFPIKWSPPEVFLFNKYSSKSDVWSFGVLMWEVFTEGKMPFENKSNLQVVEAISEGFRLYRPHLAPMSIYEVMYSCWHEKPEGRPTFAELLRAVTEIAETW

[7] = biological target: T1, Tyrosine-protein kinase TXK (Homo sapiens); conditions: at 1 µM
[8] = biological target: Non-receptor tyrosine-protein kinase TYK2 (Homo sapiens) (UniProt P29597); conditions: at 0.1 µM;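 also: each value is a mean of the inhibition readings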
[9] = biological target: T2, Dual specificity protein kinase TTK (Homo sapiens) (UniProt P33981); conditions: at 1 µM;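 also: reported figures are mean TTK inhibition at 1 µM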
T2 sequence (whole entry): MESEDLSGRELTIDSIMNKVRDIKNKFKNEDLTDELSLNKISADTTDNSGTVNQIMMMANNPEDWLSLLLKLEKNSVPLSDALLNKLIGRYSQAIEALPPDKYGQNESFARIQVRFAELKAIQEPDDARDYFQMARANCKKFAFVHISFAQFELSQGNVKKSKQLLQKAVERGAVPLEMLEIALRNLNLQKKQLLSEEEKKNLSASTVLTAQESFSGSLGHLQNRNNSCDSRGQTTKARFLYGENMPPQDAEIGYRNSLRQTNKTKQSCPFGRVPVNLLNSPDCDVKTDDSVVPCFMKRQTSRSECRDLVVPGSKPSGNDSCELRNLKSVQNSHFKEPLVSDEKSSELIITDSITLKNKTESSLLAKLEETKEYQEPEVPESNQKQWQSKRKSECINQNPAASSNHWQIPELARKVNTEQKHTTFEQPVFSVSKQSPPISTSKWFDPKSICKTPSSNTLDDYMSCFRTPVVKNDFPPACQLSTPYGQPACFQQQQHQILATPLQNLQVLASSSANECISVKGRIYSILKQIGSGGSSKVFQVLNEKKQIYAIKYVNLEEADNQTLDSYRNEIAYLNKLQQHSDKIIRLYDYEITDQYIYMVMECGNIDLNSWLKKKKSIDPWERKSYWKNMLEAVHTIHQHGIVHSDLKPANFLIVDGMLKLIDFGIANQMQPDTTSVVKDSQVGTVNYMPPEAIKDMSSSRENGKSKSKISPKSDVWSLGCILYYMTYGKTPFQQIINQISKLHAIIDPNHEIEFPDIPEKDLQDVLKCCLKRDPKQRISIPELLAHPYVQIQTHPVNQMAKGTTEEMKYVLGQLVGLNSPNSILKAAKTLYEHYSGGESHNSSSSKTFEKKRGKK

[10] = biological target: T3, Aurora kinase A (Homo sapiens) (UniProt O14965); conditions: at 0.1 µM;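 also: each reported value is a mean percent inhibition of Aurora-A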
T3 sequence (whole entry): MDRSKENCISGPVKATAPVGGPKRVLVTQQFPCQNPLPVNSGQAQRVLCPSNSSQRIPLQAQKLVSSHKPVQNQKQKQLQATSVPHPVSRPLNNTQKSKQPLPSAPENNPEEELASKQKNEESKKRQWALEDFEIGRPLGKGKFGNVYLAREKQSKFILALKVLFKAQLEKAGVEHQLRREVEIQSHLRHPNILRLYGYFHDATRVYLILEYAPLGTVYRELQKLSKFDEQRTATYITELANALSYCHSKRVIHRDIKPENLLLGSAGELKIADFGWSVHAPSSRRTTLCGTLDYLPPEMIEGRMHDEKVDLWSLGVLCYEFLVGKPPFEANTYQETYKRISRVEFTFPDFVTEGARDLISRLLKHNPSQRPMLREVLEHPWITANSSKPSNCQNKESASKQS

Sequence of NT-3 growth factor receptor (Homo sapiens) (Q16288 32-839 limits assumed): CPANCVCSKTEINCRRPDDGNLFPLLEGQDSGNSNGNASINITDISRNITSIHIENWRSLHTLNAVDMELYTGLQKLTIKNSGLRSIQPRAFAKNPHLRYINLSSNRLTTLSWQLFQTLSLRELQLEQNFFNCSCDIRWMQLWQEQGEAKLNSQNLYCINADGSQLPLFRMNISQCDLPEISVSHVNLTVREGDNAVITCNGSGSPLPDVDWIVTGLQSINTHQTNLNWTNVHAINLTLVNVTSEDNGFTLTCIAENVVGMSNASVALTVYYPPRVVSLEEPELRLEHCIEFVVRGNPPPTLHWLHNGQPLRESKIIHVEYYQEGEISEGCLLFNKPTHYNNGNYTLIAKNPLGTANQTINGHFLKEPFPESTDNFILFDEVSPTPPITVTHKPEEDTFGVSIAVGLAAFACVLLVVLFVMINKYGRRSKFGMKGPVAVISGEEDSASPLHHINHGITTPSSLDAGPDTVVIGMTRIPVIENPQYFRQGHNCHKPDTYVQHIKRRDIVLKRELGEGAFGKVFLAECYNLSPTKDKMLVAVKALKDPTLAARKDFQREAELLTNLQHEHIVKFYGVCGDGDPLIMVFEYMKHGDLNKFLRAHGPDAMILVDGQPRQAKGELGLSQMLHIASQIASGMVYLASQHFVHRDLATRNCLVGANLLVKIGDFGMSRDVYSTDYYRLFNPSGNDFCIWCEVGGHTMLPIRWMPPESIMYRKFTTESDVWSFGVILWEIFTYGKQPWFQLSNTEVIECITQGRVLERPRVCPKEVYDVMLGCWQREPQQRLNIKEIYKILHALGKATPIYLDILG
Sequence of Non-receptor tyrosine-protein kinase TYK2 (Homo sapiens) (P29597 whole entry): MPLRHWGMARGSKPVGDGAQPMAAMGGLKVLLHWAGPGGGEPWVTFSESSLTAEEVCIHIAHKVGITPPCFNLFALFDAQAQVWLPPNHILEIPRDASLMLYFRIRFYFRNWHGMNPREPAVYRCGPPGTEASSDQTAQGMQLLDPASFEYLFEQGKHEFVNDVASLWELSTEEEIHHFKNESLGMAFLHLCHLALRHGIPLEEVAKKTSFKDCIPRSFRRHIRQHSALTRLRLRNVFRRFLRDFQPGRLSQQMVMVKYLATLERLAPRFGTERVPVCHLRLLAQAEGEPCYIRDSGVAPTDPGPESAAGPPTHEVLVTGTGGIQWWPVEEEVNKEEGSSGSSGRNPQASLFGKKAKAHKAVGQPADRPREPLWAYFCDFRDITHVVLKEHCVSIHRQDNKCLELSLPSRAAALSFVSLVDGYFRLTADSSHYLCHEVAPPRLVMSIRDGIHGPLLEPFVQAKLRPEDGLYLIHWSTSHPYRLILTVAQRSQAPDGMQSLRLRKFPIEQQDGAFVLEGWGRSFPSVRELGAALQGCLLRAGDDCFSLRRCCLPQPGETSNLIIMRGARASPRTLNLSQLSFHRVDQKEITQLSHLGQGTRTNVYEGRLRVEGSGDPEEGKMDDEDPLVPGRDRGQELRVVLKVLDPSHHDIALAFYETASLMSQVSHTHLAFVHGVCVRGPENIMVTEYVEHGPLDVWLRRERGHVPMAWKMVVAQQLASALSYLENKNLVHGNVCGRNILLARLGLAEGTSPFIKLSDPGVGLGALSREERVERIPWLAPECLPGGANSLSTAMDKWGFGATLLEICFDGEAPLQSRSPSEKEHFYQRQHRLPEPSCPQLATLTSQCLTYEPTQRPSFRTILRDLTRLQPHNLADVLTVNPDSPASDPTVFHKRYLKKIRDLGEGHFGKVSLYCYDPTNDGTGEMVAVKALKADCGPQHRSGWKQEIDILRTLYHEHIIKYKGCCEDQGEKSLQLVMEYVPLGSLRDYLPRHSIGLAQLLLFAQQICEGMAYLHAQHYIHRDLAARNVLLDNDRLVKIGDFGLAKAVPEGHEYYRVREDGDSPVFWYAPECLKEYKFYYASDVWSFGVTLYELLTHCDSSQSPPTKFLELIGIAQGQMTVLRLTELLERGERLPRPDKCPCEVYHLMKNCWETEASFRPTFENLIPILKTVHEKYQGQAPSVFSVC
Sequence of High affinity nerve growth factor receptor (Homo sapiens) (P04629 33-796 limits assumed): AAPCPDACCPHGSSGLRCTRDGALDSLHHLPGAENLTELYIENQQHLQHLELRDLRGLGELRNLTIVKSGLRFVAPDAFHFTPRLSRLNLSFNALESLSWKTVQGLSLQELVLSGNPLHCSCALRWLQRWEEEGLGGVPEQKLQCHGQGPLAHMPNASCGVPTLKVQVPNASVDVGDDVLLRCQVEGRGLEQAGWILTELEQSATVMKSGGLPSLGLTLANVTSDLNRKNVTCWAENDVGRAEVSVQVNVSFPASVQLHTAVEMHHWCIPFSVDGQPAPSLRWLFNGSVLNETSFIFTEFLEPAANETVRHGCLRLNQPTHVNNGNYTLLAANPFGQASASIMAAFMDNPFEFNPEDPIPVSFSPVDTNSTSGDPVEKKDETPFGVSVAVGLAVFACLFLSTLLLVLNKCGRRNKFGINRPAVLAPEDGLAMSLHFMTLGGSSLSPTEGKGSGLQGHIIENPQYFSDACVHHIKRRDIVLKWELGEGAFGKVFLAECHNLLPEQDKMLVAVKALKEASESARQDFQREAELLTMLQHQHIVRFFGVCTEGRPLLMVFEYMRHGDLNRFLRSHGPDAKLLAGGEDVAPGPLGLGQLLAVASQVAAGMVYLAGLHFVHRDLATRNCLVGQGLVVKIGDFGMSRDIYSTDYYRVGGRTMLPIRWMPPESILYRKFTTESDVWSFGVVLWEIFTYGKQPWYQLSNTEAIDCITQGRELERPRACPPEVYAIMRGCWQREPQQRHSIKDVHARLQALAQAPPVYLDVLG
Sequence of BDNF/NT-3 growth factors receptor (Homo sapiens) (Q16620 32-822 limits assumed): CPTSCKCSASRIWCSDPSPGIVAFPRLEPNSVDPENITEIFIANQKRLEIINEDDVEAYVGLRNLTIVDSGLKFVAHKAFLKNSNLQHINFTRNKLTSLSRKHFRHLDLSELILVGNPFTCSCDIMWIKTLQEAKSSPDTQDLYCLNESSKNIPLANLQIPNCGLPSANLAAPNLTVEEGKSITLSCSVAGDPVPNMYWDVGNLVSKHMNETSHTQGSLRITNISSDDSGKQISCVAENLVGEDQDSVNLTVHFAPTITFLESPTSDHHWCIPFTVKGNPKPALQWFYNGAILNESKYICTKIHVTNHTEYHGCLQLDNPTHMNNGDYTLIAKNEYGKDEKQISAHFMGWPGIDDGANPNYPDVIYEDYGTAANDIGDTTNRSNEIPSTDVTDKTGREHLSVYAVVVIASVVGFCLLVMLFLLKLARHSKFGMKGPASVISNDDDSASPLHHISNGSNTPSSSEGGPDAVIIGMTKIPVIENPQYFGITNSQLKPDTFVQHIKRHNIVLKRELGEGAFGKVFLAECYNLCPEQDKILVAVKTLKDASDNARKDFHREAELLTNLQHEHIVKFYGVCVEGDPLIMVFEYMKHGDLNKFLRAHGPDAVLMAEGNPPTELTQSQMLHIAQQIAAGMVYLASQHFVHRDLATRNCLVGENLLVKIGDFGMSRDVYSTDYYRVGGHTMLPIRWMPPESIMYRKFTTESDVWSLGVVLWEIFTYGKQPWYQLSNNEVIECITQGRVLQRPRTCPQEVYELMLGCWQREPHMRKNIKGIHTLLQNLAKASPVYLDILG

Structure (SMILES)	inhibition [1] [%]	inhibition [2] [%]	inhibition [3] [%]	inhibition [4] [%]	inhibition [5] [%]	inhibition [6] [%]	inhibition [7] [%]	inhibition [8] [%]	inhibition [9] [%]	inhibition [10] [%]
CC1=C(C(=O)Nc2ccc3[nH]ncc3c2)C(c2ccc(Cl)c(Cl)c2)CC(=O)N1 (stereo not given)	0.57	1.67	-0.28	2.34	1.92	1.64	0.6	0.3	7.89	9.43
COc1ccccc1Nc1ncc(-c2ccccc2)o1	4.51	4.57	8.84	4.02	9.48	0.91	6.86	-6.02	11.9	4.71
CC(=O)Nc1cccc(C#Cc2cncnc2Nc2ccc(OCc3cccc(F)c3)c(Cl)c2)n1	-2.48	-1.79	0.05	-0.41	4.04	0.96	0.46	4.58	10.8	-0.41
NCc1ccc(-c2nc(-c3ccc(Cl)c(O)c3)c(-c3ccncc3)[nH]2)cc1	-1.42	-0.05	0.73	-0.91	1.61	18.9	61.1	1.75	7.44	1.53
Cc1nnc(-c2ccc(C)c(-c3ccc(C(=O)Nc4cccc(C#N)c4)cc3)c2)o1	-1.21	1.33	3.51	-0.42	3.49	3.37	4.78	-1.14	6.46	0.8
O=C(Nc1n[nH]c2nc(-c3ccco3)c(Br)cc12)C1CC1	3.72	-0.07	1.56	1.75	4.33	2.71	5.55	-1.26	-3.66	2.52
Cn1cc(C=C2C(=O)Nc3cccnc32)c2ccccc21	66	25.3	75.5	20.5	71.6	2.53	6.47	-0.05	22.8	5.95
Nc1ncnc2occ(-c3ccc(NC(=O)Nc4cccc(C(F)(F)F)c4)cc3)c12	96.5	59.4	91.1	58.9	88.9	-1.65	5.17	-3.69	18.1	9.27
O=C1NC(=O)C(N2CCc3ccccc32)=C1c1ccc(Cl)cc1	3.04	3.69	7	2.99	4.89	5.42	8.99	-4.08	2.25	2.79
CCn1c(-c2nonc2N)nc2cncc(C(=O)N3CC[C@H](N)C3)c21	2.78	4.37	3.61	2.56	3.15	3.09	2.08	-0.69	2.6	3.07
CS(=O)(=O)CCNCc1ccc(-c2ccc3ncnc(Nc4ccc(OCc5ccccc5)c(Cl)c4)c3c2)o1	4.84	2.92	2.87	1.98	2.17	1.26	1.47	1.67	6.09	0.56
N#Cc1c(NC(=O)c2cccc3ccccc23)sc2c1CCCC2	1.26	2.03	2.36	2.33	2.63	2.34	4.42	-0.41	0.69	2.42
CCCN1CCC=C(c2ccc(Nc3nc(Nc4ccccc4C(N)=O)c4cc[nH]c4n3)c(C)c2)C1	6.59	3.01	6.47	2.46	3.13	6.59	13.1	-5.21	70.7	6.15
NS(=O)(=O)c1ccc(N/N=C2\C(=O)Nc3ccc(C(=O)NCCc4c[nH]cn4)cc32)cc1	14.9	6.79	31.4	9.97	41.8	3.49	3.55	-1.79	71.5	3.83
Cc1nn(C)c2cc(N(C)c3ccnc(Nc4cccc(S(N)(=O)=O)c4)n3)ccc12	6.3	2.64	11.7	2.83	12.3	53.5	79.2	-1.02	26.4	20
O=C1NC(=O)C(c2cccc(Cl)c2)=C1Nc1ccc(O)c(Cl)c1	2.57	-0.13	0.31	-0.33	1.68	2.35	3.52	3.26	4.84	2.24
CCCN1CCC(Oc2cc(Nc3nc(Nc4cccc(F)c4C(N)=O)c4cc[nH]c4n3)c(OC)cc2Cl)CC1	5.14	-1.93	3.41	-1.48	5.25	2.84	3.46	0.33	33.7	0.38

Structure (SMILES)	inhibition [1] [%]	inhibition [2] [%]	inhibition [3] [%]	inhibition [4] [%]	inhibition [5] [%]	inhibition [6] [%]	inhibition [7] [%]	inhibition [8] [%]	inhibition [9] [%]	inhibition [10] [%]
CCn1c(-c2nonc2N)nc2c(C#CC(C)(C)O)nc(OC[C@@H](N)c3ccccc3)cc21	1.12	-1.96	0.07	-1.23	3.35	6.5	5.38	2.72	1.66	1.81
CC(C)=Cc1cccc2c1/C(=N/Nc1ccc(S(N)(=O)=O)cc1)C(=O)N2	51.5	22.4	75.3	23.6	77.2	3.64	12.9	3.75	51.7	25.6
CCn1c(-c2nonc2N)nc2cnc(Oc3cccc(NC(=O)c4ccc(OCCN5CCOCC5)cc4)c3)cc21	-0.09	3.18	0.84	2.85	2.49	5.3	5.82	-1.13	10.2	6.07
COc1ccc(-c2coc3ncnc(N)c23)cc1	2.06	2.05	1.62	2.53	2.68	2.99	6.19	-3.01	11.5	3.09
CCN1CCC(CC(=O)Nc2n[nH]c3nc(-c4cccs4)c(Br)cc23)CC1	0.88	-0.35	-1.99	-0.62	0.26	-1.07	-3.55	-2.72	-0.41	-2.72
Cc1cccc(-c2n[nH]cc2-c2ccc3ncccc3n2)n1	-0.2	-0.22	0.79	0.22	-0.92	1.27	2.32	-0.15	3.31	2.76
CS(=O)(=O)CCNCc1nc(-c2ccc3ncnc(Nc4ccc(F)c(Cl)c4)c3c2)cs1	1.47	0.48	4.21	1.55	2.39	3.78	15.9	-3.38	6.34	1.71
COc1cc2ncn(-c3cc(O[C@@H](C)c4ccccc4Cl)c(C(N)=O)s3)c2cc1OC	6.09	5.59	18.6	6.76	32.5	-1.39	5.82	-2.87	9.98	4.95
COC(=O)Nc1nc2cc(Oc3cccc(NC(=O)Nc4cc(C(F)(F)F)ccc4F)c3)ccc2[nH]1	-0.96	-0.54	2.43	-0.83	5.81	2.14	2.8	1.53	0.75	1.04
COc1ccc(-c2ccncc2)cc1C(N)=O	6.42	3.52	3.6	4.78	4.79	4.98	5.36	-2.48	8.41	2.92
NC(=O)c1cccc(Nc2nccc(Nc3cccc4[nH]ncc34)n2)c1	6.83	0.06	14.1	1.25	12.9	15.8	55.1	4.66	9.28	36.4
Nc1ncnc2occ(-c3ccc(NC(=O)Nc4cc(C(F)(F)F)cc(C(F)(F)F)c4)cc3)c12	94.1	42.3	86.4	39	87.4	1.73	4.45	-8.39	3.75	2.66
CN(C)c1cc2c(Nc3ccc4nc(Cc5ccccc5)[nH]c4c3)ncnc2cn1	3.31	3.89	2.87	3.93	4.24	8.4	13.7	-8.04	32.2	3.28
[O-][S+]1CCN(Cc2ccc(-c3ccc4ncnc(Nc5ccc(OCc6ccccc6)c(F)c5)c4c3)o2)CC1	1.44	1.84	1.51	0.84	2.26	2.49	3.34	-3.81	12.9	2.01
COc1cc2ncn(-c3cc(O[C@H](C)c4ccccc4Cl)c(C(N)=O)s3)c2cc1OC	12.4	8.25	43.3	16.1	62.6	5.04	15.8	-0.55	13.2	2.7
COc1cc2ncn(-c3cc(OCc4ccccc4Cl)c(C(N)=O)s3)c2cc1OC	2.92	2.11	13.7	3.13	20.4	2.99	13.2	2.29	0.54	1.9
